PubChem BioAssay (NCI)
The panel holds about 83,000 compounds, 20% with a hit somewhere; the sample as a whole holds those more often.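 Method: cells in 96-well plates; compound added at one concentration; 48 h incubation; percent growth measured; values under 10 scored active.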 Unmarked numbers belong to inactive results. Activity calls are given as the source filed them.

Test system: MDA-MB-468 breast
Assay: NCI-60 one-dose screen, 48 h (100 = growth as untreated, 0 = no growth, -100 = all killed)
Settings: 10 µM unless noted

Row | Compound | growth
1 | Cc1ccc2c(C(C[N+](=O)[O-])c3ccco3)c(-c3ccccc3)[nH]c2c1 (stereo not drawn) | 8.5% (active)
2 | Cc1ccc(C2C3CC4CCCCC4N3[C@@]3(C(=O)Nc4cc(Cl)ccc43)C2C(=O)c2nc3ccccc3[nH]2)cc1 (stereo partly drawn) | -10.9% (active)
3 | CC1(C)CC[C@]2(CO)CC[C@]3(C)[C@](O)([C@H](O)C[C@@H]4[C@@]5(C)CCCNC(C)(C)[C@@H]5CC[C@]43C)[C@@H]2C1 | 81.3%
4 | CC1Cc2c(Cl)ncnc2N(C)c2ccc(Cl)cc21 (stereo not drawn) | -35.8% (active)
5 | NC(=O)c1cccc(-n2ccc3cc(NC(=O)c4ccc(N5CCOCC5)c(C(F)(F)F)c4)ccc32)n1 | 75.7%
6 | COc1ccc(-c2nn(-c3ccc(S(C)(=O)=O)cc3)cc2/C=N/O)cc1 | 117%
7 | O=C(O)c1cn(C2CC2)c2cc(N3CCN(Cc4nc5c(cnn5-c5ccc([N+](=O)[O-])cc5)c(=O)[nH]4)CC3)c(F)cc2c1=O | 103%
8 | CC[n+]1c(/C=C/C=C2\N(C)c3ccccc3C2(C)C)sc2ccccc21 | -12.3% (active)
9 | CC/C(=C(\c1ccc(Cl)cc1)c1ccc(OCCN2CCCCC2)cc1)c1ccc(O)cc1 | 22.4%
10 | C1=C(c2ccccc2)c2ccccc2C1 | 100%
11 | O=C(c1ccc(Nc2nccc(NCCCCNc3ccnc4cc(Cl)ccc34)n2)cc1)N1CCCCC1 | -25.3% (active)
12 | O=c1cc(CNc2cc(F)cc(F)c2)c2ccc(I)cc2[nH]1 | 19%
13 | COc1ccc(/C=C/C(=O)c2cc3c(N)c(C(=O)Nc4ccccc4C)sc3nc2C)cc1 | 16.3%
